According to PubChem BioAssay:
Active and inactive are the calls of the source.

How the values were obtained:
[1] = binders of probe aFSTL3 on microarray, primary screen, stem cell growth factor project, biochemical, small-molecule microarray, fluorescence 635/667 (AID 1064); details: higher = more signal;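 also: measures binding of the biotinylated anti-FSTL3 antibody to printed compounds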
[2] = binders from COS7 lysate, DM2A8 probe, primary screen, torsin A project, cell lysate, small-molecule microarray, fluorescence 635/667 (AID 1065); details: higher = more signal, COS7 lysate expressing mutant human TOR1A
[3] = binders of probe aFGF2 on microarray, primary screen, stem cell growth factor project, biochemical, small-molecule microarray, fluorescence 635/667 (AID 1067); details: higher = more signal;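 also: measures binding of biotinylated aFGF2 protein to printed compounds on slides; z-score merges feature fluorescence and signal-to-noise across triplicate slides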
[4] = binders of probe aFGF10 on microarray, primary screen, stem cell growth factor project, biochemical, small-molecule microarray, fluorescence 635/667 (AID 1071); details: higher = more signal;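 also: score merges 667 nm spot intensity and signal to noise from triplicate slides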
[5] = target: Neurogenic locus notch homolog protein 2 (Homo sapiens) (UniProt Q04721); assay: Notch2 binders on small-molecule microarrays, primary screen, biochemical, small-molecule microarray, 635 nm fluorescence, stem cell growth factors (AID 1073); details: Notch2 binding, higher = more signal
Sequence of Neurogenic locus notch homolog protein 2 (Homo sapiens) (Q04721 whole entry, looked up, canonical isoform): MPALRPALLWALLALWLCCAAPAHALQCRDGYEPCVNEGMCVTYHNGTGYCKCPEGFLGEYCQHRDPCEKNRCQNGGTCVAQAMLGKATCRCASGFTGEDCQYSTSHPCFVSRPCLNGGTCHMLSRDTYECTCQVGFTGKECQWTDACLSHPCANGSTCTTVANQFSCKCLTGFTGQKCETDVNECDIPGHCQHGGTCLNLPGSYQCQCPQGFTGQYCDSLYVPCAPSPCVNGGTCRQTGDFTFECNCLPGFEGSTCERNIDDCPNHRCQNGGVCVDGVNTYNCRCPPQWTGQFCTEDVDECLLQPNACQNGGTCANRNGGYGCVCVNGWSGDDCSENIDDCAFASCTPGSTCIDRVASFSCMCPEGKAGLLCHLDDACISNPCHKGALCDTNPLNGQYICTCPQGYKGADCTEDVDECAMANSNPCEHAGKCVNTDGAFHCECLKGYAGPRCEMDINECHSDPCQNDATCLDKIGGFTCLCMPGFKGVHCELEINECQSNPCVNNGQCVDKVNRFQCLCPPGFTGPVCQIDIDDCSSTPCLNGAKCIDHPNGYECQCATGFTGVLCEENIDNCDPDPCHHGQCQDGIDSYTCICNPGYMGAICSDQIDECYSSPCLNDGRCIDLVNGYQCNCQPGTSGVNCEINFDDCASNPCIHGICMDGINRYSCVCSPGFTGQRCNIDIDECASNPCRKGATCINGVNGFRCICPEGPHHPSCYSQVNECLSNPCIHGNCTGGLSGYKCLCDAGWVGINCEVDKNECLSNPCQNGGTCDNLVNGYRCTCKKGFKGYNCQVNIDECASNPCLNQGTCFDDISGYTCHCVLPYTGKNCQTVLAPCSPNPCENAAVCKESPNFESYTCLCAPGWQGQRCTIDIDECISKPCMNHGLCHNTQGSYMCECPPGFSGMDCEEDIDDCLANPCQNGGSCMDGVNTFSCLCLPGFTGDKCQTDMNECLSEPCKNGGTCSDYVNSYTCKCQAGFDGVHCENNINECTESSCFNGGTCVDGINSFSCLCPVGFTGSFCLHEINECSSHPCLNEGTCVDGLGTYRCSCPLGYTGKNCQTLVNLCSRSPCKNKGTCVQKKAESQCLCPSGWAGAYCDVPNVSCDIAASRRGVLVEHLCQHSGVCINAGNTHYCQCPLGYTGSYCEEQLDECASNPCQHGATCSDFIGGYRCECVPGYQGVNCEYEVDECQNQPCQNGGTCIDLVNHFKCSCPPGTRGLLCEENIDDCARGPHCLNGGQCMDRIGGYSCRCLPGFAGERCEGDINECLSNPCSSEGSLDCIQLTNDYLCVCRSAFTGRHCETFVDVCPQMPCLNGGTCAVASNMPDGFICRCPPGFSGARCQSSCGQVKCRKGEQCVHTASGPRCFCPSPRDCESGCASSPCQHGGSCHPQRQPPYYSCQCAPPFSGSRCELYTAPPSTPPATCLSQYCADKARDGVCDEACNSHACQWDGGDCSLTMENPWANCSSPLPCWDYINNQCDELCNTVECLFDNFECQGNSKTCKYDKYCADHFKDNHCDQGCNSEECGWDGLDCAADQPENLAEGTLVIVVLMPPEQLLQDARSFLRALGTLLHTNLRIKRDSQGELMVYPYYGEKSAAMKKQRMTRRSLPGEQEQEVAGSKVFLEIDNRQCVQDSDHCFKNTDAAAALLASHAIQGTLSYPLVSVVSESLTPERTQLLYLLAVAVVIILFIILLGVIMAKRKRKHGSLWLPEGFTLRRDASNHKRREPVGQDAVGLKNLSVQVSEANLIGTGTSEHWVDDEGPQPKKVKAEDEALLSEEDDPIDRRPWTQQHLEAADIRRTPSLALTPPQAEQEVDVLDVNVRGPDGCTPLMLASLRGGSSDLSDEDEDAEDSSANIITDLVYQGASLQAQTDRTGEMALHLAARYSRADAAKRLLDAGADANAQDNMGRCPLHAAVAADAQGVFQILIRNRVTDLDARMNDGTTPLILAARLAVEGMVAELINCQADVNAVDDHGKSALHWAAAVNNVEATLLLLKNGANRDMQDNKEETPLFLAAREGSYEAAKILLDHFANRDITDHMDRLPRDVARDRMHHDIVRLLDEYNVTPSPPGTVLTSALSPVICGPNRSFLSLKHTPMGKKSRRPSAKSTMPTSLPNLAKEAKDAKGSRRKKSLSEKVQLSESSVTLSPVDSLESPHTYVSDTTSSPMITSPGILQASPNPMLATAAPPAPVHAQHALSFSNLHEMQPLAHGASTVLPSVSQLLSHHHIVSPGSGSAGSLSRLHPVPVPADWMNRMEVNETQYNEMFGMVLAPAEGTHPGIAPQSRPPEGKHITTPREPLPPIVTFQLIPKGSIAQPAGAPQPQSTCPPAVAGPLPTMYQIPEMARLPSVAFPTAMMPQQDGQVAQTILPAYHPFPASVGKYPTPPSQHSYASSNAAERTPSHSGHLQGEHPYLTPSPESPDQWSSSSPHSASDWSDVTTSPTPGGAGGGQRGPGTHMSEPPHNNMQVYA

[6] = target: Pro-neuregulin-1, membrane-bound isoform (Homo sapiens) (UniProt Q02297); assay: NRG1 binders on small-molecule microarrays, primary screen, psychiatric disease protein project, biochemical, small-molecule microarray, fluorescence 635/667 (AID 1075); details: NRG1 binding, 635 nm fluorescence, higher = more signal;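 also: score combines 667 nm spot fluorescence with signal to noise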
Sequence of Pro-neuregulin-1, membrane-bound isoform (Homo sapiens) (Q02297 whole entry, looked up, the tested form may be a part, canonical isoform): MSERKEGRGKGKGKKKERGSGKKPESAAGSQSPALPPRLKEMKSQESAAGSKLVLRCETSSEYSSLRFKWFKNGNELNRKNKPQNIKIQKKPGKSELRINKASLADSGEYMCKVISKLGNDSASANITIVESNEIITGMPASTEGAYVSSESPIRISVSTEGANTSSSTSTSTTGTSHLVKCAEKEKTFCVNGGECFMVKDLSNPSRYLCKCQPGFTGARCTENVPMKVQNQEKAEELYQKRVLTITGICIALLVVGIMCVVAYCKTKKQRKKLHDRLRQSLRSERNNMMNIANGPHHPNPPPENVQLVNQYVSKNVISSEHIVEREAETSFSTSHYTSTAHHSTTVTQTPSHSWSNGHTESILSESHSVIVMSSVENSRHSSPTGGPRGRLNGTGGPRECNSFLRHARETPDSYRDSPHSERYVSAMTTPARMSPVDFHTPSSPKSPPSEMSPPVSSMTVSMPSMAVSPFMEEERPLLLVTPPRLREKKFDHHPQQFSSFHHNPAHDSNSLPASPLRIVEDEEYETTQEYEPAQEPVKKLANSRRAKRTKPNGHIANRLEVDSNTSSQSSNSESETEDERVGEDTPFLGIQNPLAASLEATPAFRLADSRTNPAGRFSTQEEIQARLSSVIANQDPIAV

[7] = test system: Neuregulin-1 EGF-like domain; assay: binders of neuregulin-1 EGF-like domain, primary screen, biochemical, small-molecule microarray, 635 nm fluorescence (AID 1081); details: small-molecule microarray binding, higher = more signal;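 also: binding of the protein to compounds printed on small-molecule microarray slides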
[8] = FRG1 promoter luciferase signal modulators, primary screen, FRG1 inhibition for FSHD, cell-based, C2C12 myotubes, firefly/Renilla luciferase, luminescence (AID 1084); details: higher = more signal, called active from +8 up or from −8 down
[9] = binders of probe aFST on microarray, primary screen, stem cell growth factor project, biochemical, small-molecule microarray, fluorescence 635/667 (AID 1086); details: higher = more signal;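 also: score merges 667 nm fluorescence with signal-to-noise of each printed compound spot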
[10] = binders of probe aHhip on microarray, primary screen, stem cell growth factor project, biochemical, small-molecule microarray, fluorescence 635/667 (AID 1087); details: higher = more signal;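 also: score merges spot fluorescence at 667nm with spot signal to noise ratio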
[11] = test system: PRMT1 (protein arginine N-methyltransferase 1); assay: PRMT1 binders on small-molecule microarrays, primary screen, biochemical, small-molecule microarray, 635 nm fluorescence (AID 1088); details: small-molecule microarray binding, higher = more signal;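 also: binding of Prmt1 protein to compounds spotted on small-molecule microarray slides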
[12] = yeast growth modulation, basal conditions, primary screen, YJM789 clinical isolate, OD600, 24 h (AID 1089);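 also: growth of clinical yeast isolate S. cerevisiae YJM 789 seeded 1000 cells per well; test concentration not given here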; details: S. cerevisiae YJM789 growth, higher = more signal, called active from +8 up or from −8 down
[13] = fission yeast growth modulation, primary screen, strain 972, OD600, 24 h, no modulator (AID 1090);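 also: basal condition with compound alone and no growth modifier present; test concentration not given here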; details: S. pombe 972 growth, higher = more signal, called active from +8 up or from −8 down
[14] = S. cerevisiae growth modulation with rapamycin, primary screen, strain BY4716, OD600, 96 h (AID 1091); details: higher = more signal, called active from +8 up or from −8 down; also: test concentration not given here
[15] = target: Torsin-1A-interacting protein 2 (Homo sapiens) (UniProt Q8NFQ8); assay: LULL1 binders on small-molecule microarray, primary screen, cell lysate, human LULL1 lysate, 635/667 nm fluorescence (AID 1092); details: hLULL1 lysate binding, 635 nm fluorescence, higher = more signal;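 also: probe is lysate of COS7 cells overexpressing human LULL1; score merges per-feature 667 nm fluorescence with signal-to-noise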
Sequence of Torsin-1A-interacting protein 2 (Homo sapiens) (Q8NFQ8 whole entry, looked up): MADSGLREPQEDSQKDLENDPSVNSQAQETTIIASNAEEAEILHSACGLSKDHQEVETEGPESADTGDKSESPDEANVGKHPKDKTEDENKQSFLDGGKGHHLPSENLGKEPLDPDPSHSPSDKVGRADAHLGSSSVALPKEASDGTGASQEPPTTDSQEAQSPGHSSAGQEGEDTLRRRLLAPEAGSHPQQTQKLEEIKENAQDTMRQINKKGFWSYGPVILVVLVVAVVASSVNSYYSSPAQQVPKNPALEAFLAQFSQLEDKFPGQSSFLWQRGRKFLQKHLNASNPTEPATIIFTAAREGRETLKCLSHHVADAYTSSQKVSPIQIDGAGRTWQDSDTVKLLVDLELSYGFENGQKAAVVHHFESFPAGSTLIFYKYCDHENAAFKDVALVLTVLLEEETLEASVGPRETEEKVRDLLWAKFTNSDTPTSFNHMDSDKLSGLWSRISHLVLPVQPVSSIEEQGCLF

[16] = E. coli growth modulation, two-sided OD650, primary screen, E. coli filamentation project, strain DRC41, 24 h (AID 1093); details: OD650, 24 h, higher = more signal, called active from +8 up or from −8 down;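 also: MC1000 strain lacking acrAB efflux and sulA so SOS filamentation is blocked; test concentration not given here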
[17] = small-molecule microarray binders of probe aLefty2, primary screen, biochemical, biotinylated probe, 635/667 nm fluorescence (AID 1094); details: higher = more signal;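 also: score merges spot fluorescence near 667 nm with spot signal-to-noise ratio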
[18] = test system: Noggin (protein binding on small-molecule microarray); assay: Noggin binders on small-molecule microarray, primary screen, biochemical, 635/667 nm fluorescence (AID 1095); details: 635 nm fluorescence, higher = more signal;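 also: score merges 667 nm feature fluorescence with signal to noise over triplicate slides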
[19] = target: Neurogenic locus notch homolog protein 3 (Homo sapiens) (UniProt Q9UM47); assay: NOTCH3 binders on small-molecule microarray, primary screen, biochemical, 635/667 nm fluorescence (AID 1096); details: NOTCH3 binding, 635 nm fluorescence, higher = more signal
[20] = small-molecule microarray binders of probe aEGFR, primary screen, biochemical, biotinylated probe, 635/667 nm fluorescence (AID 1097); details: higher = more signal;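 also: probe is a biotinylated anti-EGFR antibody binding compounds printed on slides; score combines fluorescence near 667 nm and signal to noise of each spot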

Row | Structure (SMILES) | composite z-score [1] | composite z-score [2] | composite z-score [3] | composite z-score [4] | composite z-score [5] | composite z-score [6] | composite z-score [7] | z-score [8] | composite z-score [9] | composite z-score [10] | composite z-score [11] | z-score [12] | z-score [13] | z-score [14] | composite z-score [15] | z-score [16] | composite z-score [17] | composite z-score [18] | composite z-score [19] | composite z-score [20]
1 | COc1cc2c(cc1O)C(c1ccc(CN3CCCC3)cc1)N(Cc1cc3c(cc1Br)OCO3)CC2 (stereo not given) | -0.373 | -0.311 | -0.0351 | 0.183 | 0.963 | 0.729 | 0.784 | 0.0296 (inactive) | 0.296 | -0.201 | -0.137 | -0.312 (inactive) | -6.22 (inactive) | -1.83 (inactive) | 0.502 | -3.03 (inactive) | -0.0576 | -0.244 | 0.313 | -0.176
2 | CC(C)[Si](C#C[Si](C(C)C)(C(C)C)C(C)C)(O[C@H](c1ccccc1)c1cn(Cc2ccccc2)nn1)C(C)C | -0.353 | 0.213 | -0.1 | 0.311 | 0.615 | -0.16 | 0.928 | 0.133 (inactive) | 0.276 | 0.0808 | 1.26 | 0.242 (inactive) | 0.641 (inactive) | 0.0108 (inactive) | 0.754 | 0.769 (inactive) | -0.028 | 0.751 | 0.361 | 0.0129
3 | COC(=O)[C@@]1(Cc2ccccc2)[C@H]2c3cc(C(=O)N(C)C)n(Cc4ccc(C)o4)c3C[C@H]2CN1C(=O)c1ccccc1 | 1.97 | 0.6 | 0.632 | 0.685 | 1.36 | 1.47 | 1.15 | 0.495 (inactive) | 1.91 | 0.414 | 0.163 | 1.07 (inactive) | 0.65 (inactive) | 0.982 (inactive) | 2.93 | -1.64 (inactive) | 0.746 | -0.471 | 1.13 | 0.667
4 | O=C(O)[C@@H]1C[C@@H]2C(=O)N3CCC[C@H]3C(=O)N2[C@@H]1c1ccc(O)cc1 | 1.18 | 0.607 | -0.0058 | 0.0314 | 0.0995 | 0.956 | 1 | 7.28 (inactive) | 0.387 | 0.35 | 1.56 | -0.475 (inactive) | -0.854 (inactive) | 0.0128 (inactive) | 1.34 | 2.46 (inactive) | 0.226 | 1.93 | 1.01 | 0.12
5 | CC1CC/C=C\[C@H]2OC34C=CCN(c5ccc(Cl)cc5)C(=O)[C@H]3N(C(C)CO)C(=O)[C@]4(C)C2C(=O)O1 (stereo not given in full) | 0.0528 | -0.591 | -0.143 | -0.172 | -0.807 | -0.154 | 0.886 | 0.242 (inactive) | -0.732 | -0.0618 | -0.678 | -0.0407 (inactive) | -0.738 (inactive) | 0.334 (inactive) | -1.05 | 0.108 (inactive) | -0.0099 | -0.603 | -0.984 | -0.173
6 | N#Cc1ccc(NN2C(C(O)c3ccc(Br)cc3)C=CC3C(=O)N(c4ccccc4)C(=O)C32)cc1 (stereo not given) | 1.36 | 0.288 | 0.254 | 0.73 | 1.58 | 1.74 | 0.976 | -2.87 (inactive) | 0.907 | -0.182 | 0.751 | -1.16 (inactive) | -0.605 (inactive) | 0.297 (inactive) | 2.99 | -1 (inactive) | 0.145 | -0.146 | 1.01 | 0.233
7 | CCOC(=O)[C@@H]1CCCCN1C(=O)C(=O)OC | 0.0188 | 0.188 | -0.0593 | 0.453 | 0.0842 | -0.0734 | 0.33 | 0.148 (inactive) | 0.115 | -0.342 | 0.828 | 0.0293 (inactive) | 0.656 (inactive) | -0.131 (inactive) | 0.377 | 0.66 (inactive) | -0.0728 | 0.415 | 0.717 | -0.133
8 | [N-]=[N+]=NCc1ccccc1[C@H]1OC(c2ccc(OCCCO)cc2)=N[C@@]1(Cc1ccccc1N=[N+]=[N-])C(=O)NCC(O)CO (stereo not given in full) | -0.0235 | 0.651 | 0.0342 | 0.867 | 1.24 | 1.68 | 1.13 | 1.5 (inactive) | 1.43 | -0.31 | 1.54 | -0.527 (inactive) | -0.451 (inactive) | 0.134 (inactive) | 3.52 | -0.221 (inactive) | 0.0511 | 0.0758 | 1.09 | 0.0201
9 | CC(C)(C)OC(=O)COc1cccc(C(=O)CCN2CCOCC2)c1 | 1.39 | 0.262 | -0.0741 | -0.459 | -0.742 | 0.359 | 0.187 | 1.57 (inactive) | 0.482 | -0.243 | 1.34 | -0.728 (inactive) | -19.8 (active) | -2.13 (inactive) | 0.557 | 0.328 (inactive) | -0.126 | -0.0786 | -0.529 | -0.0815
10 | CCOC(=O)C1=C[C@@H](C(C)(C)C)N(S(=O)(=O)c2ccc(C)cc2)[C@H]1c1cccc2ccccc12 | 0.0905 | -0.0282 | -0.0724 | 0.0331 | 1.08 | 0.541 | 0.876 | -4.42 (inactive) | 0.692 | -0.0296 | 0.735 | 2.23 (inactive) | 2.75 (inactive) | 2.97 (inactive) | 2.36 | -0.296 (inactive) | -0.034 | 0.171 | 1.09 | -0.0828
